# HT1080-NT tox = kills 2HG-producing HT-1080-NT fibrosarcoma cells; Potency, µM (titrated, usually from 46.1 µM), for the others: top-dose activity, negative = less viability, hits mostly cytotoxic; HT-1080-NT fibrosarcoma viability, CellTiter-Glo ATP luminescence, 48 h; 360,000 compounds, 1.6% hits;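 also: NT is the 2HG producing partner of a matched IDH1 knockdown line; potency is read from the fitted curve at half-maximal effect; 0% = DMSO-treated cells and -100% = media-only wells without cells; nearly all actives have a fitted effect of over 55% in size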
#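 Viability by CellTiter-Glo luminescence after 48 h compound exposure at 37C of HT-1080-NT cells (750/well, RPMI, 5% FBS). % activity scaled between DMSO wells and medium-only wells, then curve-fitted and categorized by curve class.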
# IL-1B inflam inh = inhibitors of inflammasome signaling (IL-1 beta secretion) | 360,000 compounds, 4.7% hits | AID 743279 | THP-1 LPS/ATP IL-1B secretion, AlphaLISA, 16 h; hits give low values | activity change, % at 57.5 µM; in the data active = activity change below about -50%; inconclusive = mostly about -30% to -49%
#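 THP-1 cells pretreated 1 hr with compounds (up to 57.5 uM final), then stimulated with LPS (250 ng/mL final) plus ATP (1.25 mM final); secreted IL-1B measured by AlphaLISA after 16 hr, decreased signal indicating inhibition.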
# DT40 TDP1 CPT = DT40-hTDP1 cell growth loss with CPT; chicken DT40 Tdp1-/-;hTDP1 cells + 20 nM CPT, ATP luminescence, 48 h; AID 686979; 420,000 compounds, 12% hits; Potency, µM (highest dose often 46.2 µM), without a hit: at the highest dose activity change, negative = growth inhibition, most hits filed as inhibitors; also: potency is read from the fitted curve at half-maximal effect; nearly all actives have a fitted effect of over 55% in size
#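 Chicken DT40 Tdp1-/- cells complemented with human TDP1, 400 cells/well, exposed to compounds plus 20 nM camptothecin for at least 48 h at 37 C; viability read as ATP content by CellTiter-Glo luminescence.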
# HT1080 IDH1KD tx = toxicity to HT-1080 IDH1 knockdown cells (counter line). 360,000 compounds, 2% hits. HT-1080 IDH1 knockdown viability, ATP luminescence, 48 h. Potency, µM (series often up to 46.1 µM), without a hit: top-dose activity, negative = toxicity, hits mostly cytotoxic;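 also: potency is read from the fitted curve at half-maximal effect; 0% = DMSO wells and -100% = cell-free medium wells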
#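 Cytotoxicity counter-line: IDH1KD HT-1080, 48 h, CellTiter-Glo. Curves classed by r2, magnitude and activity.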
# DT40 TDP1 no CPT = qHTS for Inhibitors of human tyrosyl-DNA phosphodiesterase 1 (TDP1): qHTS in cells in absence of CPT; 420,000 compounds, 15% hits; DT40 Tdp1-/- hTDP1 cells, no CPT, ATP luminescence, 48 h; Potency, µM (top dose mostly 46.2 µM), inactives show top-dose activity change, negative = growth inhibition, actives largely listed as inhibitors; AID 686978, 2013; also: potency is read from the fitted curve at half-maximal effect; nearly all actives have a fitted effect of over 55% in size
#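 Growth of hTDP1-complemented DT40 Tdp1-knockout cells is measured by ATP luminescence after at least 48 hr compound exposure at 37 °C, with DMSO substituting for the 20 nM CPT used in the parallel screen.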
# Starred values were filed as active, the others as inactive; ? = inconclusive; . = no result shown; [ ] = another dose, or the depositor's remark. Shown are actives, neighbours in structure and some others; about 19% of the full set was active somewhere. Unless noted, calls follow the shape of the dose curve; as a rule, active = well fitted curve in the direction sought with a large enough effect; inconclusive = small, poorly fitted or top-dose-only effect, or another doubt; inactive = no such curve, though single readings can be large; an effect the other way counts as inactive or inconclusive. Unless noted, % is scaled to controls: 0 for no effect and ±100 for the full control effect.
SMILES,HT1080-NT tox,IL-1B inflam inh,DT40 TDP1 CPT,HT1080 IDH1KD tx,DT40 TDP1 no CPT
Cc1nn(-c2ccc(Cl)cc2)c(NC(=O)C(C)C)c(-c2ccccc2)c1=O,0.0%,12.5,14.2%,0.6%,0.5%
Cc1ccc(OCC(=O)NCC(=O)OCc2cc(=O)n3nc(C)sc3n2)cc1,.,.,-6.1%,.,1.6%
Cc1cccc[n+]1CC(=O)Nc1ccc([N+](=O)[O-])cc1Cl,-5.4%,11.1,?,?,-11.4%
CCCCNCc1ccc(OCc2ccc(Cl)nc2)c(OC)c1,-16.3%,-11.8,10.6%,3.2%,-1.8%
CC(C)CN1CC(COCc2ccccc2)Oc2ccccc2S1(=O)=O (configuration not stated),-3.9%,-17.2,20.6µM*,-7.0%,?
O=C(NC1CCCC1)C(c1ccco1)N(C(=O)c1ccco1)c1ccccc1 (configuration not stated),-2.2%,-6.2,1.9%,-10.8%,14.6µM*
Cc1ccc(S(=O)(=O)N2C[C@H]3N(C(=O)OC(C)C)N(C(=O)OC(C)C)C[C@H](OC(=O)NC4CCCC4)[C@@]3(O)C2)cc1,-5.7%,?,?,-3.0%,20.6µM*
NC1=NC(c2ccc(F)cc2)n2c(nc3ccccc32)N1 (configuration not stated),9.2%,-5.4,-20.8%,-4.4%,-9.4%
N#CC1=C(N)S[C@H](C(=O)C23CC4CC(CC(C4)C2)C3)[C@H]1c1ccncc1,23.1µM*,-15.3,?,?,?
CC(=O)Nc1ccc(S(=O)(=O)NNC(=O)c2cccc(Br)c2)cc1,2.8%,7.3,-0.8%,3.9%,-13.7%
CCOC(=O)N1CCC(Nc2c(N3CCN(c4cccc(C(F)(F)F)c4)CC3)c(=O)c2=O)CC1,2.8%,-21.0,23.1µM*,4.6%,?
CCOc1ccccc1C1NC(=O)NC(C)=C1C(=O)OC1CCCCC1 (configuration not stated),-6.3%,-67.9*,?,5.8%[9.24 µM],?
CN(C)C(CNC(=O)c1cccc(S(=O)(=O)N2CCN(c3ccccc3)CC2)c1)c1ccccc1 (configuration not stated),-16.1%,-26.7,?,-3.5%,?
CC(C)/C=C1\CC/C(=C\c2cccnc2)C1=O,7.5%,-9.8,?,9.8%,20.6µM*
COC(=O)C(CC(C)C)NC(=O)C(Cc1ccccc1)NC(=O)C1CCCN1C(=O)OC(C)(C)C (configuration not stated),1.7%,-70.5*,-2.1%,-0.5%,8.1%
O=C(OCC1CCCO1)c1ccc2c(c1)N(Cc1ccccc1F)C(=O)c1ccccc1S2(=O)=O (configuration not stated),.,.,0.8%,.,6.7%
OC[C@H]1O[C@@H](n2cnc3c(NC4CCCC4)ncnc32)[C@H](O)[C@@H]1O,?,-18.4,-0.9%,-13.6%,3.0%
Cc1ccc(C)c(-n2nnc(C(=O)Nc3ccc(Br)cc3)c2C)c1,.,.,10.3µM*,.,5.17µM*
COC(=O)c1cc(F)c(-n2cncn2)c(F)c1,4.8%,-5.0,-5.6%,-4.9%,-5.3%
O=c1c2c3c(sc2nc2sc(CN4CCOCC4)cn12)CCCC3,2.5%,2.5,0.3%,-1.9%,-16.5%
COc1cccc(NC(=S)N(CCC(C)C)C2CCN(C(C)=O)CC2)c1,-6.6%,14.1,-0.9%,-7.2%,-3.4%
COc1ccc(-c2csc(NC(=O)c3ccccc3F)n2)cc1,7.0%,29.0,-3.9%,3.2%,?
O=C(CN(Cc1cccs1)S(=O)(=O)c1ccc(S(=O)(=O)NC2CCCCC2)cc1)Nc1ccccc1,-9.1%,-15.8,20.6µM*,-25.5%,18.4µM*
CCCCNC(=O)c1nc(C2CCN(S(=O)(=O)c3c(F)cccc3F)CC2)oc1-c1cccc(C(F)(F)F)c1,2.1%,0.0,6.7%,0.6%,-9.9%
COc1ccc(C2C3C(=O)N(Cc4ccccc4)C(=O)C3ON2c2ccccc2)c(OC)c1OC (configuration not stated),-6.9%,-3.6,?,-4.3%,20.6µM*
SMILES,HT1080-NT tox,IL-1B inflam inh,DT40 TDP1 CPT,HT1080 IDH1KD tx,DT40 TDP1 no CPT
COc1ccc(-c2nc3cnc(N4CCN(C)CC4)nc3n(CCC#N)c2=O)cc1,.,.,-24.4%,.,23.1µM*
CCCCC(O)(CCCC)C(=O)N/N=C(\C)c1ccc(Cl)cc1,-8.0%,-53.9*,?,-16.7%,?
Cc1ccccc1/C=C1\C(=O)Nc2ccc(F)cc21,?,5.3,-24.4%,-17.4%,?
O=C(CN(C(=O)c1ccccc1)C(=O)c1ccccc1)OCc1ccccc1,3.1%,11.2,-3.3%,-0.7%,-20.7%
CSC1=C(C#N)C(=O)NC(c2ccc(Cl)cc2)S1 (configuration not stated),-1.6%,?,?,-3.5%,16.4µM*
COc1cc2c(cc1OC)C(c1cccs1)N(C(=S)NC(C)C)CC2 (configuration not stated),?,-26.6,?,-10.6%,14.6µM*
COc1ccc(CCC(C)NCC(C)c2ccccc2)cc1 (configuration not stated),-18.7%,-14.6,?,-25.1%,-28.9%
CN(CCc1ccccc1)C(=O)c1ccc(NC(=O)Cc2ccc(NC(=O)C3CCN(C(=O)C4CCCCC4)CC3)cc2)cc1,-20.3%,2.1,?,?,16.4µM*
COc1ccc(CN(C(=O)c2ccco2)c2ccc(C)c(C)c2)cc1,?,23.0,?,20.6µM*,?
C[C@H](CO)N1C[C@H](C)[C@@H](CN(C)C(=O)C2CC2)OCc2cnnn2CCCC1=O,-1.8%,-0.2,6.4%,0.6%,6.2%
COc1cc(/C=C/C(=O)O)cc(S(=O)(=O)NCc2ccc3c(c2)OCO3)c1OC,-0.5%,24.3,?,-15.4%,?
COc1ccc(OC(F)(F)F)cc1CC1(C)C(=O)Nc2c(Cl)ccc(Cl)c21 (configuration not stated),?,-11.0,?,?,?
Clc1ccc2[nH]c3c(NCCN4CCOCC4)ncnc3c2c1,-16.9%,?,-19.9%,?,?
CC(C)(C)OC(=O)N1CCC(c2c(C(=O)N3CCN(C(=O)c4ccco4)CC3)cnn2-c2ccccc2Cl)CC1,.,.,-27.3%,.,?
O=C(CCC(=O)N1CCN(c2ccc(O)cc2)CC1)c1cccs1,5.5%,8.4,?,-29.6%,23.1µM*
CCC(CC)N1CCN(C(=O)c2cccc(Cl)c2)CC1,15.3%,6.5,-23.4%,20.4%,-22.3%

# Compound activity as filed in PubChem BioAssay.
